Hits are enriched below; roughly 4.7% of the tested compounds scored in any of these assays.
D1 PAM: potentiators of human D1 dopamine receptor | potentiation, % at 10 µM | 360,000 tested, 0.036% active | P21728 | HEK293 TREx D1 cells, calcium flux, dopamine EC20 potentiation; in the data active = potentiation above about 30%; also: 0% is about no effect
TRHR ag: agonists of human TRH receptor; TRHR cells, calcium flux fluo-8, FDSS agonist mode; activation, % at 2 µM; 360,000 tested, 0.18% active; also: 0% is about no effect
Target sequence (P34981 whole entry, looked up): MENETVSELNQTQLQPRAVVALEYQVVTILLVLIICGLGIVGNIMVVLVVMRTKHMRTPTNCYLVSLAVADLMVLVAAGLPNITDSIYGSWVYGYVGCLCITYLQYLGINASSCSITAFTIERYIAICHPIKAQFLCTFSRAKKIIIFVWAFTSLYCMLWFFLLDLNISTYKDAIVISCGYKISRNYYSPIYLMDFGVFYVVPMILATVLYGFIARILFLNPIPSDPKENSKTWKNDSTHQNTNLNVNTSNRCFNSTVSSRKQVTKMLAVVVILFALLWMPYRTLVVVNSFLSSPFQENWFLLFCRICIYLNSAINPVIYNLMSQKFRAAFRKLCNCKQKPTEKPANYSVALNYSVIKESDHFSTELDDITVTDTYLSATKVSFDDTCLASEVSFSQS
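Fluo-8-loaded TRHR cells; 10 s baseline, compound added, kinetic Ca2+ fluorescence read 1/s, agonist mode.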
D1 agonist: agonists of human D1 dopamine receptor. HEK293 T-REx D1 cells, calcium flux, agonist mode. activation, % at 2 µM. 360,000 tested, 1% active. AID 504660; also: 0% is about no effect
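Agonism was scored from calcium flux recorded over 180 s (1 read/s) after pintool compound addition, following a 10-cycle baseline. Cells were inducible force-coupled HEK293 TREx D1, plated overnight at 30 C and loaded with no-wash calcium dye.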
D1 antagonist: antagonists of human D1 dopamine receptor; P21728; HEK293 TREx D1 cells, calcium flux, dopamine EC80; hits give low values; activity change, negative = inhibition, % at 10 µM; 360,000 tested, 3.2% active; in the data active = activity change below about -30%; also: % is scaled to controls: 0 for no effect and ±100 for the full control effect
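Tetracycline-induced HEK293 T-REx cells with force-coupled D1 receptor were loaded with a no-wash calcium dye. Compound was added after a 10 s baseline and read kinetically for 180 s; EC80 dopamine was then added and calcium flux followed another 180 s.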
TRHR PAM: allosterically enhances the human TRH receptor; P34981; TRHR cells, fluo-8 calcium fluorescence, EC20 TRH enhancement; enhancement, % at 2 µM; 360,000 tested, 0.66% active; in the data active = enhancement above about 30%; also: 0% is about no effect
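TRHR-expressing cells loaded with fluo-8 calcium dye were read kinetically (ex 480/em 530) during compound addition, then stimulated with an EC20 of TRH (10 nM final). Enhancement of the Gq-mediated intracellular calcium response was scored.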
Active calls of the source: *; . = no result shown; ! = a repeat was not active. Rule as the data show it, unless noted: active = activation above about 30%; inactive = the rest.

SMILES	D1 PAM	TRHR ag	D1 agonist	D1 antagonist	TRHR PAM
CC1(C)CN=c2s/c(=C\c3ccc(Cl)cc3)c(=O)n2C1	-6.8	2.0	33.0*	7.6	5.1
Cc1ccc(CNC(=O)CN2C(=O)COc3ccc(S(=O)(=O)N4CCC(C)CC4)cc32)cc1	4.0	21.5	4.7	18.8	-5.1
Cc1cccc(NC(=O)C(C)N2C(=O)c3ccccc3S2(=O)=O)n1 (stereo not given)	0.7	0.0	1.6	2.0	0.5
CCCCS(=O)(=O)CC(O)CSc1nc(-c2ccc(C)cc2)cc(-c2ccccc2)c1C#N (stereo not given)	0.0	-0.2	4.8	1.5	-1.2
CN(C)CCCN(Cc1ccccc1)C(=S)Nc1ccc(SC(F)F)cc1	-11.6	3.2	32.2*	-8.7	1.4
CCN(Cc1ccccc1)C(=O)CN(c1ccc(OC)cc1)S(=O)(=O)c1c(C)nn(C)c1C	6.0	-0.3	-0.2	3.5	13.4
COc1ccc(-c2cc(C)no2)cc1S(=O)(=O)NCCCN1CCN(c2ccccc2)CC1	-16.8	-0.9	7.1	-33.1*	-0.5
Oc1c(C(c2ccccc2Cl)N2CCN(Cc3ccccc3)CC2)sc2nc(-c3ccco3)nn12 (stereo not given)	-0.2	0.0	-4.0	.	0.1
COCCn1nc2cc(C(=O)NCC34CC5CC(CC(C5)C3)C4)ccc2c1OC	5.7	-0.5	-0.4	-32.2*	0.1
CCOc1ccc(NC(=O)Cn2c(=O)n(CC(=O)NCCc3ccccc3)c(=O)c3sccc32)cc1	-1.3	3.0	-0.4	-9.9	4.6
O=C(COC(=O)c1cccc(S(=O)(=O)N2CCN(c3ccccc3)CC2)c1)NCc1ccco1	-5.0	-0.5	5.7	-14.8	34.6*
Cc1cccc(Nc2c(-c3ccsc3)nc3nc(C)cc(C)n23)c1	8.6	-0.4	0.1	10.4	-3.1
CCCCN(C)C(=O)c1cn(CC)c2ccc(S(=O)(=O)N(C)C)cc2c1=O	.	-0.5	3.4	-30.7*	0.4
O=C(NCCCN1CCN(c2cccc(Cl)c2)CC1)c1sc2ncccc2c1-n1cccc1	-4.5	-0.1	1.9	-35.0*	-4.2
O=C(N1CCOCC1)N1CCC(n2nnc3cc(F)ccc32)CC1	4.1	0.1	0.7	7.6	5.0
Cc1ccccc1NC1=C(Cl)C(=O)N(C2CCCCC2)C1=O	2.6	3.0	5.6	10.3	-0.9
COc1ccc2c(c1)c1c(c(=O)n(-c3ccccc3C)c(=O)n1Cc1c(F)cccc1Cl)n2C	-1.2	0.8	2.4	-4.0	0.2
c1ccc(-c2ccc(OCCCNC3CCCC3)cc2)cc1	-0.8	1.7	41.5*	-37.3*	-3.3
CCOC(=O)N1CCN(Cc2nc3c(c(=O)n(C)c(=O)n3C)n2Cc2cc(C)ccc2C)CC1	-6.7	-0.8	2.0	-31.8*	9.6
CCOc1ccc(CNCCSc2nnnn2C)cc1OC	-0.6	0.6	-1.4	-9.9	-0.4
N#C/C(=N\Nc1cccc(Cl)c1)C(=O)c1ccccc1	-4.2	2.7	16.5	-15.7	5.4
COc1ccc2nc3sc(C(=O)N4CCN(c5ccccc5)CC4)cc3cc2c1	-1.3	0.1	0.8	-59.1*	9.6
COc1ccc(/C(N)=N/OC(=O)C2CCC(=O)N2S(=O)(=O)c2ccc(C)cc2)cc1 (stereo not given)	-7.7	0.3	4.9	-32.1*	1.0
COc1cccc(C(=O)Nc2c(C(=O)NC(C)(C)C)oc3ccccc23)c1	0.2	-1.9	0.3	1.3	-5.5
Cc1noc(C)c1S(=O)(=O)Nc1ccc(C(=O)N2CCN(c3ccc(Cl)cc3)CC2)cc1	-7.2	0.2	20.3	-36.0*	-0.6
SMILES	D1 PAM	TRHR ag	D1 agonist	D1 antagonist	TRHR PAM
CC(=O)Nc1ccc(N/C(N)=N/c2nc(C)cc(C)n2)cc1	-4.8	0.3	0.6	-1.4	-12.0
CSc1ncc(C(=O)Nc2ccccc2C)c(C)n1	-5.0	0.2	3.8	-4.3	5.2
COc1ccc(-c2noc(CCC(=O)NCCCN3CCN(c4ccc(F)cc4)CC3)n2)cc1	-15.6	-0.5	34.8*	-72.8*	-3.6
CCCc1ncc(CN2CCCC(C(=O)Nc3ccc(-c4cccc(OC)c4)cc3)C2)cn1 (stereo not given)	-3.6	0.4	27.0	-14.2	2.8
CN(C(=S)Nc1ccc(Oc2ccccc2)cc1)C1CCCCC1	0.5	0.0	5.9	-32.6*	-5.9
Cc1ccccc1-c1nnn(Cc2cccc(S(=O)(=O)N3CCOCC3)c2)n1	-7.7	0.0	13.0	-33.5*	4.3
CCOC(=O)c1[nH]c2ccccc2c1NC(=O)c1cc(OCC)c(OCC)c(OCC)c1	0.4	-0.4	5.4	-13.2	1.1
Cc1nc2c(c(C)nn2C(C)(C)C)c(C)c1CCC(=O)Nc1ccc(Br)cc1Br	0.2	0.3	3.8	-6.5	4.8
Cc1ccccc1C(=O)N1CCCC(N2CCN(Cc3ccc4c(c3)OCO4)CC2)C1 (stereo not given)	-8.7	-0.1	2.1	-51.5*	-4.0
Cc1ccc2c(C)c(C(=O)N(C)C(C)c3ccon3)oc2c1C (stereo not given)	-0.9	0.0	2.1	-39.3*	0.9
Nc1c(C(=O)Nc2nccs2)sc2nc(-c3cccs3)cc(C(F)(F)F)c12	-0.3	-0.7	115.6*	5.0	28.1
Cc1ccc(S(=O)(=O)N(CC(=O)N/N=C/c2cccc(C)c2)c2cccc3cccnc23)cc1	-9.9	-0.1	2.7	-30.2*	-15.4
COC(=O)c1cn(-c2ccccc2)nc1-c1ccccc1	-5.8	-0.2	1.1	13.7	-4.9
O=C(CCN1C(=O)c2cccc3cccc(c23)C1=O)N1CCN(Cc2ccc3c(c2)OCO3)CC1	4.8	-0.5	0.1	-30.3*	-4.3
O=S(=O)(c1ccccc1)c1nc(-c2cccs2)oc1N1CCCCC1	1.4	-0.2	1.0	2.9	35.9*
Cc1ccc(S(=O)(=O)CNC(=S)c2ccc3ccccc3c2)cc1	-5.5	0.6	0.7	-11.4	-2.4
COc1ccc(CCN2CCC(CNC(=O)c3cnn(-c4ccc(C)cc4)c3C3CCN(C(=O)OC(C)(C)C)CC3)CC2)cc1	-6.8	-1.2	57.8*	-29.4	13.0
Cc1cc(Cl)ccc1NC(=O)CN1C(=O)C(=O)c2ccccc21	-5.9	-0.7	0.5	9.5	0.2
OCC1(CCCc2ccccc2)CCN(Cc2cc(F)ccc2F)CC1	-2.9	0.2	7.1	-6.5	-0.1
CCc1cccc(NC(=O)CSc2ncc3c(n2)-c2cc(Cl)ccc2N(C)S3(=O)=O)c1	0.5	0.4	5.3	29.2	1.1
CSc1ncc(C(=O)Nc2cccc(C)c2C)c(C)n1	-2.9	-0.2	-0.4	-46.6*	3.2
C(=C\c1nccc2c1[nH]c1ccccc12)/c1ccccc1	7.3	-0.3	0.1	-36.9*	20.2
COc1ccc(/C=C/C(=O)c2ccc3c(c2)OCO3)c(OC)c1	-6.5	0.4	8.9	6.7	-4.2
CCOc1ccc(CCNc2nc3c(c(=O)n(C)c(=O)n3C)n2CC)cc1OCC	-9.8	-2.5	5.7	-31.3*	-1.6
